# Test results taken from PubChem BioAssay (Tox21).
# Records with an inconclusive call do not appear. A call without a number means that no potency is given here. The source made the active and inactive calls. The call rests on the fitted dose curve.
# Target: 5-hydroxytryptamine receptor 2A (Homo sapiens) (UniProt P28223)
# Assay: 5-hydroxytryptamine receptor 2A (HTR2A) small molecule antagonists, cell-based qHTS assay (AID 1963586); further: nearly all actives have a fitted effect of over 45% in size
# Details: HTR2A-CHO cells, DOI-induced calcium flux, fluorescence; series mostly up to 61.5 µM
# From the text: National Center for Advancing Translational Sciences [NCATS]
# Division of Preclinical Innovation [DPI]
# U.S. Environmental Protection Agency [EPA]
# National Institutes of Environmental Health Sciences [NIEHS]
# National Toxicology Program [NTP]
# U.S. Food and Drug Administration [FDA]
# The HTR2A receptor is a subtype of the 5-HT2 receptor that belongs to the serotonin receptor family and is a G protein-coupled receptor (GPCR). The HTR2A-CHO cell line stably expressing human 5-hydroxytryptamine receptor 2A (HTR2A) can be used for screening antagonists of interactions between 5-HT2 and its ligands. The HTR2A-CHO calcium flux assay is a homogeneous fluorescence-based assay for detecting the intracellular calcium level using FDSS kinetic plate reader system.
# Tox21 Assay Protocol Summary:
# HTR2A-CHO cells were dispensed at 2000 cells/3uL/well in 1536-well black-clear bottom plates using a Multidrop Dispenser. After the assay plates were incubated at a 37 C/5% CO2 incubator for 18 h, 3 uL of Dye Loading Buffer was transferred to the assay plate by a Flying Reagent Dispenser. The assay plates were incubated at 37 C for 1h. For antagonist mode, 23 nL of compounds dissolved in DMSO, positive controls or DMSO only was transferred to the assay plate by a pin tool. After 5 min incubation at room temperature, 1.5 uL of 4-Iodo-2,5-dimethoxy-alpha-methylbenzeneethanamine hydrochloride (DOI) at 4nM was added to each well. The fluorescence intensity in the plates was measured using FDSS 7000EX kinetic plate reader for 3 min at 1 sec intervals.
# Sequence of 5-hydroxytryptamine receptor 2A (Homo sapiens) (P28223 whole entry, looked up): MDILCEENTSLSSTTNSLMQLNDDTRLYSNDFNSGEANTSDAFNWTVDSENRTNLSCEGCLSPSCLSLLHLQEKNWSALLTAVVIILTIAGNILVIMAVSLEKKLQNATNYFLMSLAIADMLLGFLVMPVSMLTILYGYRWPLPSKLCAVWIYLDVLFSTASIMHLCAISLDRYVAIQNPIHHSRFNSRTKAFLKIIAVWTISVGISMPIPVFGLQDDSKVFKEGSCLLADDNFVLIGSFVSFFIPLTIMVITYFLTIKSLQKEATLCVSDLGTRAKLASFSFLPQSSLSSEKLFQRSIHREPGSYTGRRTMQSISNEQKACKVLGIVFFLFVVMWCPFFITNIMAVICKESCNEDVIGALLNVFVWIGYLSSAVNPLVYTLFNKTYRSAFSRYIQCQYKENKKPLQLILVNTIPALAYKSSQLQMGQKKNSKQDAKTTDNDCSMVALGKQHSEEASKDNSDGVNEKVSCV
row,Structure (SMILES),Potency
1,CCCCCCCCCCCCBr,inactive
2,CC(=O)[O][Hg][c]1ccccc1,inactive
3,CCOc1cc(C=O)ccc1O,inactive
4,CNC(=O)Oc1cccc2c1OC(C)(C)O2,inactive
5,CC[N+](=O)[O-],inactive
6,CCC(CC)Nc1c([N+](=O)[O-])cc(C)c(C)c1[N+](=O)[O-],inactive
7,ClCC1CO1 (stereo not given),inactive
8,Nc1cc(Cl)cc(C(=O)O)c1Cl,inactive
9,C[C@]1(O)CC[C@H]2[C@@H]3CCC4=CC(=O)CC[C@]4(C)[C@@]3(F)[C@@H](O)C[C@@]21C,inactive
10,CNC(=O)O/N=C/C(C)(C)S(C)(=O)=O,inactive
11,Cc1cccc(N)c1,inactive
12,CCOC(=O)C(c1c(O)c2ccccc2oc1=O)c1c(O)c2ccccc2oc1=O,inactive
13,Nn1cnnc1,inactive
14,COC(=O)c1ccccc1C(=O)OC,inactive
15,NCCOS(=O)(=O)O,inactive
16,COP(=S)(OC)Oc1ccc([N+](=O)[O-])cc1,inactive
17,CCC(C)Cl (stereo not given),inactive
18,CCOS(C)(=O)=O,inactive
19,O=S(=O)(O)C(F)(F)C(F)(F)C(F)(F)C(F)(F)C(F)(F)C(F)(F)C(F)(F)C(F)(F)F,inactive
20,O=C(O)C(F)(F)C(F)(F)C(F)(F)C(F)(F)C(F)(F)C(F)(F)F,inactive

row,Structure (SMILES),Potency
1,C=C(Cl)CCl,inactive
2,O=[N+]([O-])/C=C/c1ccccc1,inactive
3,Clc1ccc(C(c2ccc(Cl)cc2)C(Cl)Cl)cc1,inactive
4,Nc1nc(=S)[nH][nH]1,inactive
5,CNC(=O)Oc1ccccc1OC(C)C,inactive
6,CCCCCCn1cc[n+](C)c1,inactive
7,CC(=O)C(Cl)Cl,inactive
8,CC(Cl)(Cl)C(=O)O,inactive
9,NNC(N)=S,inactive
10,OC[C@@H](O)[C@H]1O[C@@H]2O[C@H](C(Cl)(Cl)Cl)O[C@@H]2[C@H]1O,inactive
11,CC(C)CON=O,inactive
12,ClC1(Cl)C2(Cl)C3(Cl)C4(Cl)C(Cl)(Cl)C5(Cl)C3(Cl)C1(Cl)C5(Cl)C24Cl (stereo not given),inactive
13,CC(=O)C=C(C)C,inactive
14,[Cl-].[Cl-].[Cl-].[Fe+3],inactive
15,C[N+](C)(C)Cc1ccccc1,inactive
16,c1ccc2sc(SNC3CCCCC3)nc2c1,inactive
17,Cn1c(N)nc2c3cccnc3ccc21,inactive
18,CC(C)C(=O)OCC(C)(C)C(OC(=O)C(C)C)C(C)C (stereo not given),inactive
19,c1nc[nH]n1,inactive
20,Cl/C=C\C[N+]12CN3CN(CN(C3)C1)C2,inactive
